According to paper PMC5700166:

The sequences below were run against T1, GST-Nv-NF-kB (Ser allele) (Nematostella vectensis, UniProt A7UNT2 2-411) (assay: protein-binding microarray (PBM); PBM: ~300 nM protein, 6 mM HEPES pH 7.8, 80 mM KCl, 0.5 mM EDTA, 0.5 mM EGTA, 6% glycerol, 35 ng/ul poly-dIdC, 1% milk, 1 h, room temperature; Ap Aiptasia and Nv Nematostella (sea anemones) / Co Capsaspora / Aq Amphimedon (sponge) / Dm Drosophila / Hu human; RHD is the Rel homology domain; high values mean tight binding). Conditions: dsDNA, one strand shown.
T1 sequence: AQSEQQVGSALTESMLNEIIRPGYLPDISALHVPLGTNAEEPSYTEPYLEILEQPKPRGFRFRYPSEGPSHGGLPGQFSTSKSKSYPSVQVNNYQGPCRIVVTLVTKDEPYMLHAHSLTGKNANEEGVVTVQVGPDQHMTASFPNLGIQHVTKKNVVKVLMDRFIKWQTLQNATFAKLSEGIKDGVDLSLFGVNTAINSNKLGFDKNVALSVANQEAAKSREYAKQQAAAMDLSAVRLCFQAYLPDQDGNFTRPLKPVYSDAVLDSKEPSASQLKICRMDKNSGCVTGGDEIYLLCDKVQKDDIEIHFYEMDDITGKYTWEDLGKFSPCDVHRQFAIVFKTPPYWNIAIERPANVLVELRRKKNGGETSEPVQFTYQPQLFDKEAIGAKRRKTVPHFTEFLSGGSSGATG

Row | Sequence | binding signal [z-score]
1 | CCGATTAACATCAATATTTACCCTGATGTTAATCGGGTCTTGATTCGCTTGACGCTGCTG | 5.12
2 | CCGATTAACATCAGGGGGATAGATGATGTTAATCGGGTCTTGATTCGCTTGACGCTGCTG | 4.13
3 | CCGATTAACATCAGGGAAACTCATGATGTTAATCGGGTCTTGATTCGCTTGACGCTGCTG | 4.62
4 | CCGATTAACATCAGGGTATTTACTGATGTTAATCGGGTCTTGATTCGCTTGACGCTGCTG | 4.72
5 | CCGATTAACATCAGGAATTACCATGATGTTAATCGGGTCTTGATTCGCTTGACGCTGCTG | 2.03
6 | CCGATTAACATCAGGCCCCCCCCTGATGTTAATCGGGTCTTGATTCGCTTGACGCTGCTG | 3.9
7 | CCGATTAACATCAGGAATCCCTATGATGTTAATCGGGTCTTGATTCGCTTGACGCTGCTG | 1.72
8 | CCGATTAACATCAGGGATCACCCTGATGTTAATCGGGTCTTGATTCGCTTGACGCTGCTG | 1.43
9 | CCGATTAACATCAGATTCTCCCCTGATGTTAATCGGGTCTTGATTCGCTTGACGCTGCTG | 6.01
10 | CCGATTAACATCACGGGAAACTCTGATGTTAATCGGGTCTTGATTCGCTTGACGCTGCTG | 3.54
11 | CCGATTAACATCAGGGGGTAACCTGATGTTAATCGGGTCTTGATTCGCTTGACGCTGCTG | 3.93
12 | CCGATTAACATCAGAAATTCCCATGATGTTAATCGGGTCTTGATTCGCTTGACGCTGCTG | 5.93
13 | CCGATTAACATCAGGGACAGCCCTGATGTTAATCGGGTCTTGATTCGCTTGACGCTGCTG | 2.03
14 | CCGATTAACATCAGGGGTAAAACTGATGTTAATCGGGTCTTGATTCGCTTGACGCTGCTG | 3.62
15 | CCGATTAACATCACCCATGGGAATGATGTTAATCGGGTCTTGATTCGCTTGACGCTGCTG | 1.02
16 | CCGATTAACATCAACTGGGAAAATGATGTTAATCGGGTCTTGATTCGCTTGACGCTGCTG | 4.25
17 | CCGATTAACATCAAATCGGGAAATGATGTTAATCGGGTCTTGATTCGCTTGACGCTGCTG | 2.88
18 | CCGATTAACATCAACATCCCCCCTGATGTTAATCGGGTCTTGATTCGCTTGACGCTGCTG | 5.5
19 | CCGATTAACATCAGGGAAGTCCATGATGTTAATCGGGTCTTGATTCGCTTGACGCTGCTG | 1.93
20 | CCGATTAACATCAAGTGTTTCCCTGATGTTAATCGGGTCTTGATTCGCTTGACGCTGCTG | 3.36
21 | CCGATTAACATCAGGTAATTCCATGATGTTAATCGGGTCTTGATTCGCTTGACGCTGCTG | 3.72
22 | CCGATTAACATCACATTTTCCCATGATGTTAATCGGGTCTTGATTCGCTTGACGCTGCTG | 5.22

These sequences were tested against GST-Hu-p50 (Homo sapiens, UniProt P19838 7-356) in the same assay as above. Conditions: dsDNA, one strand shown.
Sequence of GST-Hu-p50 (P19838 7-356): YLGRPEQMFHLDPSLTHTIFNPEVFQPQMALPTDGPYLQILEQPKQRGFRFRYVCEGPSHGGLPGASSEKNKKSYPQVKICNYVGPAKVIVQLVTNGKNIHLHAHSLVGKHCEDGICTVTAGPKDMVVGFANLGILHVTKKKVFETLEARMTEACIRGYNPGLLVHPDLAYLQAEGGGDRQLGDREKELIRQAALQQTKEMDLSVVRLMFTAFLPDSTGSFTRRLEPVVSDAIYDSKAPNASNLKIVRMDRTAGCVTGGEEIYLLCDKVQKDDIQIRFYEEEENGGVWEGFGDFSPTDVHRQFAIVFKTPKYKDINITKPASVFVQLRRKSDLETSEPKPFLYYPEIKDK

Row | Sequence | binding signal [z-score]
23 | CCGATTAACATCAATATTTACCCTGATGTTAATCGGGTCTTGATTCGCTTGACGCTGCTG | 3.16
24 | CCGATTAACATCAGGGGGATAGATGATGTTAATCGGGTCTTGATTCGCTTGACGCTGCTG | 3.89
25 | CCGATTAACATCAGGGAAACTCATGATGTTAATCGGGTCTTGATTCGCTTGACGCTGCTG | 3.13
26 | CCGATTAACATCAGGAAGGCCCCTGATGTTAATCGGGTCTTGATTCGCTTGACGCTGCTG | 2.59
27 | CCGATTAACATCAGGGTATTTACTGATGTTAATCGGGTCTTGATTCGCTTGACGCTGCTG | 5.1
28 | CCGATTAACATCAACGGTGGAAATGATGTTAATCGGGTCTTGATTCGCTTGACGCTGCTG | 1.15
29 | CCGATTAACATCAGGAATTACCATGATGTTAATCGGGTCTTGATTCGCTTGACGCTGCTG | 2.05
30 | CCGATTAACATCAGGAACACCCCTGATGTTAATCGGGTCTTGATTCGCTTGACGCTGCTG | 2.26
31 | CCGATTAACATCAACATTTTCCCTGATGTTAATCGGGTCTTGATTCGCTTGACGCTGCTG | 4.21
32 | CCGATTAACATCAGGGCATTACCTGATGTTAATCGGGTCTTGATTCGCTTGACGCTGCTG | 1.4
33 | CCGATTAACATCAGGCCCCCCCCTGATGTTAATCGGGTCTTGATTCGCTTGACGCTGCTG | 4.51
34 | CCGATTAACATCAGGAAAAGTCCTGATGTTAATCGGGTCTTGATTCGCTTGACGCTGCTG | 1.57
35 | CCGATTAACATCAGGAATCCCTATGATGTTAATCGGGTCTTGATTCGCTTGACGCTGCTG | 1.89
36 | CCGATTAACATCAAGGGAAAATATGATGTTAATCGGGTCTTGATTCGCTTGACGCTGCTG | 4.8
37 | CCGATTAACATCACCCATTCCCCTGATGTTAATCGGGTCTTGATTCGCTTGACGCTGCTG | 5.05
38 | CCGATTAACATCAGGGATCACCCTGATGTTAATCGGGTCTTGATTCGCTTGACGCTGCTG | 2.48
39 | CCGATTAACATCAGATTCTCCCCTGATGTTAATCGGGTCTTGATTCGCTTGACGCTGCTG | 4.4
40 | CCGATTAACATCAGGGGAAGAAATGATGTTAATCGGGTCTTGATTCGCTTGACGCTGCTG | 5.16
41 | CCGATTAACATCAGGGATTCCACTGATGTTAATCGGGTCTTGATTCGCTTGACGCTGCTG | 1.75
42 | CCGATTAACATCACGGGAAACTCTGATGTTAATCGGGTCTTGATTCGCTTGACGCTGCTG | 2.31

Row | Sequence | binding signal [z-score]
43 | CCGATTAACATCAGGGGGTAACCTGATGTTAATCGGGTCTTGATTCGCTTGACGCTGCTG | 4.28
44 | CCGATTAACATCAGAAATTCCCATGATGTTAATCGGGTCTTGATTCGCTTGACGCTGCTG | 4.64
45 | CCGATTAACATCAAAAAACTACCTGATGTTAATCGGGTCTTGATTCGCTTGACGCTGCTG | 4.32
46 | CCGATTAACATCAGGGACAGCCCTGATGTTAATCGGGTCTTGATTCGCTTGACGCTGCTG | 3.54
47 | CCGATTAACATCAATTTCCCGTATGATGTTAATCGGGTCTTGATTCGCTTGACGCTGCTG | 2.68
48 | CCGATTAACATCACCTATTCCCCTGATGTTAATCGGGTCTTGATTCGCTTGACGCTGCTG | 5.12
49 | CCGATTAACATCAGGGGTAAAACTGATGTTAATCGGGTCTTGATTCGCTTGACGCTGCTG | 3.28
50 | CCGATTAACATCACCCATGGGAATGATGTTAATCGGGTCTTGATTCGCTTGACGCTGCTG | 1.43
51 | CCGATTAACATCAGTATTCCCCATGATGTTAATCGGGTCTTGATTCGCTTGACGCTGCTG | 5.14
52 | CCGATTAACATCAACTGGGAAAATGATGTTAATCGGGTCTTGATTCGCTTGACGCTGCTG | 2
53 | CCGATTAACATCAAATCGGGAAATGATGTTAATCGGGTCTTGATTCGCTTGACGCTGCTG | 1.88
54 | CCGATTAACATCAACATCCCCCCTGATGTTAATCGGGTCTTGATTCGCTTGACGCTGCTG | 4.91
55 | CCGATTAACATCAGCTGAGTAGGTGATGTTAATCGGGTCTTGATTCGCTTGACGCTGCTG | 1.45
56 | CCGATTAACATCAGGGAAGTCCATGATGTTAATCGGGTCTTGATTCGCTTGACGCTGCTG | 1.11
57 | CCGATTAACATCAGGATTTTCCCTGATGTTAATCGGGTCTTGATTCGCTTGACGCTGCTG | 5
58 | CCGATTAACATCAAGTGTTTCCCTGATGTTAATCGGGTCTTGATTCGCTTGACGCTGCTG | 1.3
59 | CCGATTAACATCAGGTAATTCCATGATGTTAATCGGGTCTTGATTCGCTTGACGCTGCTG | 2.14
60 | CCGATTAACATCACCGTTCCGATTGATGTTAATCGGGTCTTGATTCGCTTGACGCTGCTG | 1.04
61 | CCGATTAACATCACATTTTCCCATGATGTTAATCGGGTCTTGATTCGCTTGACGCTGCTG | 3.45
